Screening data as filed in PubChem BioAssay.
Sampled rows, rich in hits. Any-hit rate of the full collection: about 12%.
JMJD2A Tudor inh: inhibitors of human JMJD2A Tudor domain | AlphaScreen JMJD2A-Tudor / H3K4me3 peptide binding | Potency, µM (titrated, usually from 114 µM), inactives show at the highest dose activity change, negative = inhibition, hits mostly inhibitors | actives 4.4% (n = 390,000) | AID 504339; note: potency is the fitted concentration of half-maximal effect; % is set by controls: 0 for no effect and ±100 for the full control effect; nearly all actives have a fitted effect of over 50% in size
BAZ2B inh: inhibitors of human BAZ2B bromodomain | AID 504333 | Q9UIF8 | Potency, µM (top dose mostly 114 µM), without a hit: at the top dose activity change, negative = inhibition, usual class: inhibitors | AlphaScreen BAZ2B-H3K14Ac peptide displacement | actives 4.4% (n = 360,000); note: potency is the fitted concentration of half-maximal effect; % is set by controls: 0 for no effect and ±100 for the full control effect; nearly all actives have a fitted effect of over 60% in size
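BAZ2B (50 nM) with biotin-H3(5-23)K14Ac peptide (50 nM) in PBS pH 7.4, 0.01% Tween-20, preformed 30 min, then compound 30 min at room temperature; top concentration 110uM. AlphaScreen streptavidin donor/nickel chelate acceptor beads (10 ug/mL final), 20 min dark, signal read.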
G9a inh: blocks human histone lysine methyltransferase G9a; Potency, µM (highest dose often 102 µM), inactives show at the top dose activity, negative = inhibition, hits mostly inhibitors; Q96KQ7; actives 8.8% (n = 350,000); G9a H3K9 monomethylation, AlphaScreen, 2 h; AID 504332; note: potency is the fitted concentration of half-maximal effect; % is set by controls: 0 for no effect and ±100 for the full control effect; nearly all actives have a fitted effect of over 75% in size
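G9a (20 nM) was preincubated 15 min with compound, then reacted 2 h at room temperature with 500 nM biotin-H3K9 peptide and 20 µM SAM. Monomethyl-H3K9 detected by AlphaScreen using anti-H3K9me1 antibody.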
PI5P4K alpha inh: inhibitors of human PI5P4K alpha; AID 652105; P48426; PI5P4Kalpha enzyme, ADP-Glo luminescence, 60 min; hits give low values; max response, %; actives 1.2% (n = 330,000); active = max response of -50% or lower; inconclusive = between -30% and -50%; inactive = -30% or higher; note: value at the top dose of about 77 µM; % is set by controls: 0 for no effect and ±100 for the full control effect
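Human PI5P4Kalpha with substrate in 0.038 M HEPES pH 7.4, 0.28 mM EGTA, 0.1% CHAPS, 5% DMSO; reaction started with 5 microM ATP (final), 60 min at room temperature. ADP formed read by ADP-Glo luminescence.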
PLK1 PBD block: PLK1 (human) polo-box domain binding inhibition. Potency, µM, for inactives: max response, negative = inhibition, hits mostly inhibitors. actives 2.8% (n = 360,000). P53350. AID 720504. Plk1 PBD binding of FITC phosphopeptide, fluorescence polarization; note: potency is the fitted concentration of half-maximal effect; series mostly up to about 57 µM; % is set by controls: 0 for no effect and ±100 for the full control effect; nearly all actives have a fitted effect of over 65% in size
Target sequence (P53350 whole entry, looked up, the tested form may be a part): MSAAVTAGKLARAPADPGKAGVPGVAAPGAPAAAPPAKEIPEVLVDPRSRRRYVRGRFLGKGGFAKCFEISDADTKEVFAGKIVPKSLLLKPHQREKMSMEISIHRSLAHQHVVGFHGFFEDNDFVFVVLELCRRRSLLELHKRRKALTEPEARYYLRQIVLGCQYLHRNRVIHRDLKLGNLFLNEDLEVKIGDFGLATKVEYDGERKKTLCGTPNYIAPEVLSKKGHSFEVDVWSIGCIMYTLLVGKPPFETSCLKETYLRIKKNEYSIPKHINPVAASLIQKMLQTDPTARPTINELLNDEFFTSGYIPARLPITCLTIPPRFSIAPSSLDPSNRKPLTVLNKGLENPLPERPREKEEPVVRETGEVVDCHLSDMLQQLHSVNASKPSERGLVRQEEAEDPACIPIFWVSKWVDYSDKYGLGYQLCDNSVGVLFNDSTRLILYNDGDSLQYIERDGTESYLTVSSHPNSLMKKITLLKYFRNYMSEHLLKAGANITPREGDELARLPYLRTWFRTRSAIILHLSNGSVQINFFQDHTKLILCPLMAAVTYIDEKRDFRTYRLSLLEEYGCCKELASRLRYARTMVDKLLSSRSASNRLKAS
HP1b binding inh: blocks HP1-beta chromodomain binding to methylated histone tails; actives 0.56% (n = 390,000); AlphaScreen HP1-beta / biotin-H3K9me3 peptide binding; Potency, µM (titrated, usually from 114 µM), inactives show at the highest dose activity change, negative = inhibition, hits mostly inhibitors; P83916; AID 540317; note: potency is the fitted concentration of half-maximal effect; nearly all actives have a fitted effect of over 70% in size
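HP1-beta protein (50 nM final) preincubated 30 min at room temperature with biotinylated H3(1-18)K9me3 peptide (50 nM) in PBS pH 7.4, 0.01% Tween-20, then compound added for 30 min. AlphaScreen streptavidin donor/nickel chelate acceptor beads (10 ug/mL final), 30 min dark, luminescence read.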
Starred values were filed as active, the others as inactive; [ ] = remark or other dose. Unless noted, calls come from the whole dose curve; as a rule, active = well fitted curve in the direction sought with a large enough effect; inconclusive = small, poorly fitted or top-dose-only effect, or another doubt; inactive = no such curve, though single readings can be large; an effect the other way counts as inactive or inconclusive.

Results for O=C1c2ccccc2C(=O)c2c1ccc1c(=O)n(-c3ccccc3)[nH]c21 ?
JMJD2A Tudor inh: -21.2%; BAZ2B inh: -25.8%; G9a inh: 3.16µM*; PI5P4K alpha inh: -11.9; PLK1 PBD block: 7.6%; HP1b binding inh: -5.8%

How did COc1nnc(-c2ccc(N3CCCCC3)c(NC(=O)c3ccc(Cl)cc3)c2)c2ccccc12 do in these assays?
JMJD2A Tudor inh: -7.2%; BAZ2B inh: -7.4%; G9a inh: inconclusive; HP1b binding inh: 13.4%

How did O=C(NCc1c(-n2cccc2)sc2c1CCCC2)Nc1cccc(C(F)(F)F)c1 do in these assays?
JMJD2A Tudor inh: -8.3%; BAZ2B inh: -18.5%; G9a inh: -36.5%[59 µM]; HP1b binding inh: 51.3%

How did Clc1ccc(CCNCc2ccncc2)c(Cl)c1 do in these assays?
JMJD2A Tudor inh: 31.6µM*; BAZ2B inh: 50.1µM*; G9a inh: 3.98µM*; PI5P4K alpha inh: 1.8; PLK1 PBD block: -8.6%; HP1b binding inh: -5.8%

What do the screens show for `COC(=O)Cn1cc(/C=C2\C(=O)NC(=O)N(c3ccccc3)C2=O)c2ccccc21`?
JMJD2A Tudor inh: -24.7%; BAZ2B inh: -4.4%; G9a inh: -4.9%; PI5P4K alpha inh: -8.9; PLK1 PBD block: inconclusive; HP1b binding inh: 31.0%

How did COc1ccc(C[C@@H]2NC[C@H](O)[C@@H]2OC(C)=O)cc1 do in these assays?
G9a inh: 10.5%[21.5 µM]

How did COc1ccc(C(c2nnnn2CC2CCCO2)N2CCN(c3ccccc3)CC2)cc1 (stereo unspecified) do in these assays?
JMJD2A Tudor inh: inconclusive; BAZ2B inh: 50.1µM*; G9a inh: -41.7%[59 µM]; PI5P4K alpha inh: -0.2; PLK1 PBD block: 4.6%; HP1b binding inh: -1.2%

How did Cc1ccc2c(c1)CC1(CN2C)C(=O)NC(=O)N(CCc2ccccc2)C1=O (stereo unspecified) do in these assays?
JMJD2A Tudor inh: 2.1%; BAZ2B inh: -3.9%; G9a inh: 7.94µM*; PI5P4K alpha inh: -0.5; PLK1 PBD block: -20.5%; HP1b binding inh: 47.3%

What do the screens show for `CC(C)CCNC(=O)Cn1c(=O)oc2cc(S(=O)(=O)N3CCc4ccccc43)ccc21`?
JMJD2A Tudor inh: -25.5%; BAZ2B inh: -4.4%; G9a inh: inconclusive; PI5P4K alpha inh: -0.9; PLK1 PBD block: -9.8%; HP1b binding inh: 40.6%

What do the screens show for `CC[C@]1(c2cccc(O)c2)CCCCN(C)C1`?
G9a inh: 20.1%[21.5 µM]

What do the screens show for `COC1=C[C@H]2C3=C([C@H]2C1=O)[C@H](NC(C)=O)CCc1cc(OC)c(OC)c(OC)c13`?
G9a inh: 24.9%[21.5 µM]

How did Clc1ccccc1CNCCc1c[nH]c2ccccc12 do in these assays?
PI5P4K alpha inh: 3.3; PLK1 PBD block: 0.4%

What do the screens show for `O=C(Oc1ccccc1)N1CCC[C@@]2(CCN(Cc3nccs3)C2)C1`?
G9a inh: -6.4%[12.7 µM]

What do the screens show for `C[N+](C)(C)CC#CCN1CCCC1=O`?
JMJD2A Tudor inh: inconclusive; G9a inh: 0.631µM*; PI5P4K alpha inh: -3.3; PLK1 PBD block: -17.3%; HP1b binding inh: -0.1%

Results for CC(C)c1ccc(Oc2cccc3c2S(=O)(=O)N(C2CCCC2)CC(COCc2ccccc2)O3)cc1 (stereo unspecified) ?
JMJD2A Tudor inh: -5.8%; PI5P4K alpha inh: 3.9; PLK1 PBD block: -9.1%; HP1b binding inh: 63.8%

What do the screens show for `O=C1/C(=C/c2ccc([N+](=O)[O-])cc2)N2CCC1CC2`?
JMJD2A Tudor inh: -30.7%; BAZ2B inh: inconclusive; G9a inh: 11.2µM*; PI5P4K alpha inh: -5.2; PLK1 PBD block: -1.9%; HP1b binding inh: -11.0%

How did O=C(O)Cn1cc(/C=C2\C(=O)NC(=O)N(c3ccc(Br)cc3)C2=O)c2ccccc21 do in these assays?
JMJD2A Tudor inh: -9.2%; BAZ2B inh: -4.0%; G9a inh: 56.2µM*; PI5P4K alpha inh: -26.3; PLK1 PBD block: 2.99µM*; HP1b binding inh: 9.0%[57 µM]
